How the values were obtained:
Assay in all cases: thermal shift delta Tm vs DMSO control; higher = stronger stabilization (binding)
Details in all cases: 12.5 µM; protein concentration 2 µM
[1] = system: LOC_OS02G45750-cb003
Summary of the method: (§1)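 Purified, E. coli-expressed rice kinase domain constructs were tested by differential scanning fluorimetry in 96-well plates: 19.5 μl of 2 μM kinase in 100 mM potassium phosphate pH 7.5, 150 mM NaCl, 10% glycerol, 5 × SYPRO Orange, plus compound in DMSO. Fluorescence was read from 25°C to 95°C at 0.05°C/s. Melting temperatures came from Boltzmann fits, and the shift is the triplicate mean relative to protein with DMSO alone.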

[2] = system: LOC_OS02G54510-cb004
Summary of the method: as §1

[3] = system: LOC_OS03G04050-cb001
Summary of the method: as §1

[4] = system: LOC_OS03G12390-cb001
Summary of the method: as §1

[5] = system: LOC_OS03G27990-cb004
Summary of the method: as §1

[6] = system: LOC_OS03G50450-cb001
Summary of the method: as §1

[7] = system: LOC_OS03G50810-cb003
Summary of the method: as §1

[8] = system: LOC_OS04G35114-cb001
Summary of the method: as §1

[9] = system: T1, LOC_OS04G38480-cb003
T1 sequence (whole entry): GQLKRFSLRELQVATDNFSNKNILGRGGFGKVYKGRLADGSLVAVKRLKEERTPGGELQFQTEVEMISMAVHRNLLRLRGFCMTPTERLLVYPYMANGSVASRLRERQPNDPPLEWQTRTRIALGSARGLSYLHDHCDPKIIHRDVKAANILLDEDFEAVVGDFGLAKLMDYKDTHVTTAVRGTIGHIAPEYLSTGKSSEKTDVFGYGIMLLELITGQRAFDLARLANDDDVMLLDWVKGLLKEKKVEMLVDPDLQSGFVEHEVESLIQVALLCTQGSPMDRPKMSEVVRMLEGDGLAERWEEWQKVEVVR
Summary of the method: as §1

[10] = system: T2, LOC_OS04G41100-cb001
T2 sequence (whole entry): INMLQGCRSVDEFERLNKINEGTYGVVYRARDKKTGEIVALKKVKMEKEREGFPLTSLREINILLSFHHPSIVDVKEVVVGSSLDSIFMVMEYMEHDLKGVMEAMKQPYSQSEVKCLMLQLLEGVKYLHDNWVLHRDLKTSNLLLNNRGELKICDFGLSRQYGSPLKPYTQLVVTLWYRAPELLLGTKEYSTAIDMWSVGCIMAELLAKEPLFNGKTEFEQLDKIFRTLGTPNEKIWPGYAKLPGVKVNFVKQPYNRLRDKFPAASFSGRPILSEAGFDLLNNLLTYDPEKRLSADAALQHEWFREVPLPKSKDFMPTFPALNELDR
Summary of the method: as §1

[11] = system: LOC_OS04G57630-cb004
Summary of the method: as §1

[12] = system: LOC_OS05G07850-cb002
Summary of the method: as §1

[13] = system: LOC_OS05G16824-cb004
Summary of the method: as §1

[14] = system: LOC_OS05G28520-cb001
Summary of the method: as §1

[15] = system: LOC_OS05G30820-cb001
Summary of the method: as §1

[16] = system: LOC_OS05G43570-cb004
Summary of the method: as §1

[17] = system: LOC_OS06G16330-cb003
Summary of the method: as §1

[18] = system: T3, LOC_OS06G22820-cb001
T3 sequence (whole entry): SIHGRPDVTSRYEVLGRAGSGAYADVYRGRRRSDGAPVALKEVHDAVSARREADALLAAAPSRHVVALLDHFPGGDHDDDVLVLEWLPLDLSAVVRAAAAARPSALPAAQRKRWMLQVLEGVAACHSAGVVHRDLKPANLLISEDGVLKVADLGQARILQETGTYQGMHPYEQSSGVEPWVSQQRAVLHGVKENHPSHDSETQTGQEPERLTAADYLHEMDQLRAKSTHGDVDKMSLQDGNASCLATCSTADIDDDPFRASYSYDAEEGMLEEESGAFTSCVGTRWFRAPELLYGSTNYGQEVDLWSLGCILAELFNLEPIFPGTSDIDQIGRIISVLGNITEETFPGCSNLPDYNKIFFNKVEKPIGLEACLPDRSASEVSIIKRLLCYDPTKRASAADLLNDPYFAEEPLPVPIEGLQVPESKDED
Summary of the method: as §1

[19] = system: LOC_OS07G06570-cb004
Summary of the method: as §1

[20] = system: LOC_OS07G07230-cb001
Summary of the method: as §1

Chain of LOC_OS06G16330-cb003 (as listed by the source): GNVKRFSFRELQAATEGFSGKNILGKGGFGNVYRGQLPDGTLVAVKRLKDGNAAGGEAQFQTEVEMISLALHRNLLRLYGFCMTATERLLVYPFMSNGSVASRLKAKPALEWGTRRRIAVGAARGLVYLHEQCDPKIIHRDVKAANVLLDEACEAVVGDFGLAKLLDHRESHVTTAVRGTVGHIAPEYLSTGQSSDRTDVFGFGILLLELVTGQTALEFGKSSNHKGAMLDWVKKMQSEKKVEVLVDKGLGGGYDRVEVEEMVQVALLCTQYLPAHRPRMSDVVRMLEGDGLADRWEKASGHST

Row | SMILES | thermal shift delta Tm [1] [°C] | thermal shift delta Tm [2] [°C] | thermal shift delta Tm [3] [°C] | thermal shift delta Tm [4] [°C] | thermal shift delta Tm [5] [°C] | thermal shift delta Tm [6] [°C] | thermal shift delta Tm [7] [°C] | thermal shift delta Tm [8] [°C] | thermal shift delta Tm [9] [°C] | thermal shift delta Tm [10] [°C] | thermal shift delta Tm [11] [°C] | thermal shift delta Tm [12] [°C] | thermal shift delta Tm [13] [°C] | thermal shift delta Tm [14] [°C] | thermal shift delta Tm [15] [°C] | thermal shift delta Tm [16] [°C] | thermal shift delta Tm [17] [°C] | thermal shift delta Tm [18] [°C] | thermal shift delta Tm [19] [°C] | thermal shift delta Tm [20] [°C]
1 | COc1cc2c(cc1OC)[C@@H]1C(=O)c3ccc4c(c3O[C@@H]1CO2)C=CC(C)(C)O4 [Deguelin] | 0.46 | -0.02 | 0.25 | -0.38 | 0.07 | 0.4 | 0.24 | 0.63 | 1.39 | 0.34 | 0.18 | -0.44 | -0.75 | -0.03 | -0.19 | 0.47 | -0.59 | 0.97 | 0.49 | -0.57
2 | Cn1ncc(Cl)c1-c1cc(C(=O)N[C@H](CN)Cc2cccc(F)c2)sc1Cl | 0.37 | -0.08 | 0.33 | 0 | 0.16 | 0.15 | -0.04 | 0.42 | 0.52 | 0.2 | -0.03 | 0.66 | -1.28 | 0.54 | 0.43 | 0.61 | 0.52 | 0.88 | 1.37 | 0.28
3 | N#CC(=C(/N)Sc1ccccc1N)/C(C#N)=C(\N)Sc1ccccc1N | 0.68 | -0.59 | 0.78 | 1.33 | 0.63 | 0.62 | 0.78 | -0.47 | -1.15 | 0.28 | -0.53 | -1.4 | -1.67 | 1.16 | 0.39 | 0.33 | 1.2 | 1.19 | -0.22 | 0.58
4 | C[C@H](NC(=O)c1c(N)nn2cccnc12)c1cc2cccc(C#Cc3cnn(C)c3)c2c(=O)n1-c1ccccc1 | 1.18 | 0.33 | 0.47 | -0.11 | 0.46 | 0.63 | 0.32 | 0.21 | 1.13 | 0.04 | -0.07 | 0.09 | 2.93 | 0.27 | 0.07 | 0.11 | -0.63 | 0.3 | 1.69 | 0.62
5 | CNC(=O)c1nn(C)c2c1C(C)(C)Cc1cnc(Nc3ccc(N4CCN(C)CC4)cc3)nc1-2 | 7.62 | 0.71 | 0.62 | -0.14 | 1.08 | 0.91 | 4.16 | 7.06 | 1.96 | 0.65 | 3.76 | 6.76 | 7.67 | 4.23 | 0.45 | 0.22 | 4.37 | 0.43 | 0.26 | 0.04
6 | COc1cc(-c2cc(-c3ccc(N4CCNCC4)cc3)cnc2C)cc(OC)c1OC | 2.4 | 0.19 | 0.41 | -0.01 | 0.29 | 0.65 | 0.51 | 2.27 | 1.94 | 0.29 | 0.42 | 3.83 | 0.31 | 0.5 | 0.25 | 0.17 | 2.03 | 0.21 | 0.35 | 0.01
7 | CS(=O)(=O)c1ccc(-c2cnc(N)c(C(=O)Nc3ccccc3)n2)cc1 | 4.49 | 0.26 | 0.2 | 0.62 | 0.7 | 0.18 | 0.94 | 3.32 | 1.11 | 0.38 | 0.45 | 8.7 | -1.5 | 0.25 | 0.57 | 0.1 | 2.51 | 0.37 | 0.82 | 0.7
8 | NCC(=O)Nc1ccc(-n2nc(C(F)(F)F)cc2-c2ccc3c(ccc4ccccc43)c2)cc1 | -0.16 | -0.91 | 0.64 | 0.8 | -0.15 | 0.36 | 0.37 | -0.57 | 1.25 | 0.65 | -0.2 | 1.75 | 1.88 | 0.25 | -0.08 | 0.27 | 0.39 | 0.4 | 0.5 | 0.18
9 | Cc1cc(Nc2ncnc3ccc(NC4=NC(C)(C)CO4)cc23)ccc1Oc1ccn2ncnc2c1 [Irbinitinib (ARRY-380, ONT-380)] | 0 | 0.14 | 0.65 | -3.39 | -0.73 | -0.45 | -0.83 | -1.83 | 0.82 | 0.49 | 0.3 | 0.8 | -0.96 | 0.07 | 0.07 | 0.33 | -0.51 | 0.49 | 1.27 | 0.02
10 | CN1CCN(c2ccc3nc(-c4c(N)c5c(F)cccc5[nH]c4=O)[nH]c3c2)CC1 [Dovitinib (TKI258) Lactate] | 16.7 | 2.48 | 1.03 | 5.56 | 8.6 | 5.37 | 7.48 | 10 | 3.95 | 1.24 | 4.11 | 8.85 | 14.8 | 1.89 | 1.87 | 0.71 | 8.12 | 0.62 | 1.96 | 0.72
11 | O=C1Nc2ccc(CN3C(=O)CSC3=O)cc2/C1=C/c1cc(CN2CCOCC2)c[nH]1 | 2.91 | 0.28 | 0.58 | 4.37 | 0.63 | 0.68 | 2 | 3.48 | 3.05 | 0.46 | 1.02 | 6.39 | 8.47 | 0.01 | 0.12 | 0.23 | 9.36 | 1.05 | 1.86 | 0.48
12 | CCn1nc(C2CCN(C(=O)CCO)CC2)nc1-c1cnc(N)c(-c2nnc(C(C)(C)C)o2)n1 | 3.05 | 0.25 | 0.43 | 4.97 | 0.52 | 0.05 | 0.89 | 4.72 | 2.09 | 0.3 | 0.47 | 8.76 | 1.95 | 0.66 | 0.58 | 0.43 | 5.59 | 0.93 | 0.86 | 0.4
13 | CN(C)C/C=C/C(=O)Nc1cc2c(Nc3ccc(F)c(Cl)c3)ncnc2cc1O[C@H]1CCOC1 [Afatinib (BIBW2992)] | 0.69 | -0.42 | 0.26 | 1.35 | 0.99 | 0.05 | 0.86 | 4.16 | 0.66 | 0.51 | -0.38 | 7.09 | 0.09 | 0.25 | 0.35 | 0.5 | 1 | 0.48 | 0.78 | 0.57
